Reference: the supplement of paper PMC10849652
The full data set covers some 8,800 targets. This sample favours those with a hit. About 0.5% of all pairs of compound and target were hits.

Each target was assayed with Cc1nc(Nc2n[nH]c3c2CN(C(=O)N[C@H](CN(C)C)c2ccccc2)C3(C)C)c2sccc2n1 (assay: log2 fold change, soluble protein after heating vs DMSO (PISA); higher = thermal stabilisation; K562 lysate, 10 uM; active = over 0.2 and 3.5 SD of the protein, either way, in both replicates (recomputed)).
Outline: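 Quantification was by TMTpro 16plex LC-MS/MS with equalised channel sums, applied to the supernatant after 21,000xg for 90 min. Samples were crude K562 extract at 1 mg/mL protein in PBS pH 7.4 with 1 mM MgCl2, treated with 10 μM compound for 30 min, heated for 3 min across 48°C-58°C, pooled and brought to 0.5% NP-40 at 4°C. Values are log-two fold changes in thermal stability relative to solvent controls, from duplicates.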

Chain of UniProt P50570 (P50570 whole entry, looked up): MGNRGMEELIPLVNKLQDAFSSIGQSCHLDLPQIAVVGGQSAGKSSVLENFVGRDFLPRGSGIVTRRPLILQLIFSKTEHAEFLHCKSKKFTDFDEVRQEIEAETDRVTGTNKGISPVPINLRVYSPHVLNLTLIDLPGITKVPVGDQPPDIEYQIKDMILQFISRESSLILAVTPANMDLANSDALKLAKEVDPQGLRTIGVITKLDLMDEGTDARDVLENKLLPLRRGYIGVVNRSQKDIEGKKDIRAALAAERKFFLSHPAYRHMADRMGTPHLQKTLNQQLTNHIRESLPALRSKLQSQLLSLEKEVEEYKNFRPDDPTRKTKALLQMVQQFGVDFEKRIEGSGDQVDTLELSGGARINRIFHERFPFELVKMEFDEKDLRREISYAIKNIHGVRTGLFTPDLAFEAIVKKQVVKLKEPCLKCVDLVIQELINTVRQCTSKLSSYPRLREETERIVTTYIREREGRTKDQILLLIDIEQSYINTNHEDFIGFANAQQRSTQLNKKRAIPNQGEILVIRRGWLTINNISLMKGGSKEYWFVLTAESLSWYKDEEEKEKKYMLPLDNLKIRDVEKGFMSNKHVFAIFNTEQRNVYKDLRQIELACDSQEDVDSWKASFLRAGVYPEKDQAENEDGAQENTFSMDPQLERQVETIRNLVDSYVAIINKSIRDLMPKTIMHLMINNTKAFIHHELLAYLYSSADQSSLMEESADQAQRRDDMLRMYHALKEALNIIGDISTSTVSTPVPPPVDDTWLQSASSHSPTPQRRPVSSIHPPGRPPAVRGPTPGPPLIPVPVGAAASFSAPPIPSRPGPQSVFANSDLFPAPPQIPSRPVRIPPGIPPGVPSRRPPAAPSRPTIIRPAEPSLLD
Chain of UniProt Q9H2P9 (Q9H2P9 whole entry, looked up): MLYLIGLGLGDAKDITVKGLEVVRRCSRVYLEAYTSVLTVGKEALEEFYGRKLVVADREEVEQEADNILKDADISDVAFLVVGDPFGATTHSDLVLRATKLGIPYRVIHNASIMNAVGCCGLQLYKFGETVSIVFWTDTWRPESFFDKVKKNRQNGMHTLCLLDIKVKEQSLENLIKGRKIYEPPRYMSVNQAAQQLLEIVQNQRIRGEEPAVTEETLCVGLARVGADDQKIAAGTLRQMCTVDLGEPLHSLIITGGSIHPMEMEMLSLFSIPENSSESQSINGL
Chain of UniProt P33240 (P33240 whole entry, looked up): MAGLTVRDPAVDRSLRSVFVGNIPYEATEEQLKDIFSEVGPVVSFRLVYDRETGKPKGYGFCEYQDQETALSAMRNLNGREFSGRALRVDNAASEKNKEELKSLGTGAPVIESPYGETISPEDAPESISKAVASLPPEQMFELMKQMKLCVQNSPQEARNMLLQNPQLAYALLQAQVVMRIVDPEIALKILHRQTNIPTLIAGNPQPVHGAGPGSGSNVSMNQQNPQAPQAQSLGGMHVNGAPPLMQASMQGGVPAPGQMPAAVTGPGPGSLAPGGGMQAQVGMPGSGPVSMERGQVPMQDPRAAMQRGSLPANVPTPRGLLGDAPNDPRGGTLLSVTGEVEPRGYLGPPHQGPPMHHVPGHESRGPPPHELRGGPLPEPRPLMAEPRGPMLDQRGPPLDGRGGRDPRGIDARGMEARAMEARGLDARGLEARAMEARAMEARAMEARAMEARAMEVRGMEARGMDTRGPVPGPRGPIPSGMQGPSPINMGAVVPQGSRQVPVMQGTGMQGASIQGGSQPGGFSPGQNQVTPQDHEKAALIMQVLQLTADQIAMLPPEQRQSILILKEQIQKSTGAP
Chain of UniProt Q96KA5 (Q96KA5 whole entry, looked up): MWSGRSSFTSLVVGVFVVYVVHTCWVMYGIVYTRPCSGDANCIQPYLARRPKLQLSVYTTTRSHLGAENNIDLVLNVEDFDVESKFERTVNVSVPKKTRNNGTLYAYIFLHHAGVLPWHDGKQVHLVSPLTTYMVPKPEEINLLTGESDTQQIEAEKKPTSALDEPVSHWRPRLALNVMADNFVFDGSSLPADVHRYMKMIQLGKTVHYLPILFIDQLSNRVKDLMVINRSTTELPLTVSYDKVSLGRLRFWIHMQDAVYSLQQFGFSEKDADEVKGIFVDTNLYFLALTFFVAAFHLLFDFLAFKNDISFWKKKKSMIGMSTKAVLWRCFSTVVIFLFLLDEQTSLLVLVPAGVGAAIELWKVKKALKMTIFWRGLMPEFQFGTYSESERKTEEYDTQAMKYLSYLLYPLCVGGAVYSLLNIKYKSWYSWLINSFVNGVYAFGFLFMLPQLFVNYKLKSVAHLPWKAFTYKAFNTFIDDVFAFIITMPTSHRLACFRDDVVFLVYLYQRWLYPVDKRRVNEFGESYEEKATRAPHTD
Chain of UniProt Q9P0U4 (Q9P0U4 whole entry, looked up): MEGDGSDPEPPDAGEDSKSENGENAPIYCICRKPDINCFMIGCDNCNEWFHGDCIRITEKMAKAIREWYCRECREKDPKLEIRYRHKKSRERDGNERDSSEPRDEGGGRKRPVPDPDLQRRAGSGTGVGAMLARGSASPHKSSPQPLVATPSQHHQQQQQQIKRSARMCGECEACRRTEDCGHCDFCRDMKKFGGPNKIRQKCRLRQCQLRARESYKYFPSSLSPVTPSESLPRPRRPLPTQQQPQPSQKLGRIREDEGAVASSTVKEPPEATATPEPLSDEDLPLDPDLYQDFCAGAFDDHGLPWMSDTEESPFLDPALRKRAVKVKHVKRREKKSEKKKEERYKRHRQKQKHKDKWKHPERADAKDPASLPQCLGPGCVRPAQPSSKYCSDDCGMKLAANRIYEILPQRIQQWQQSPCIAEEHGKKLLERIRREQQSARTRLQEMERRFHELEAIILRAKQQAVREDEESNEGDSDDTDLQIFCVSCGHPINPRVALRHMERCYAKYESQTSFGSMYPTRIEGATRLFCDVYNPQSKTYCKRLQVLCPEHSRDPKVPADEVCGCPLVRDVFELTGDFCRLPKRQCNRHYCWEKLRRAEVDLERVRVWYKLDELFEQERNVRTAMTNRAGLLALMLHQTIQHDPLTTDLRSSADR
Chain of UniProt Q9UBM7 (Q9UBM7 whole entry, looked up): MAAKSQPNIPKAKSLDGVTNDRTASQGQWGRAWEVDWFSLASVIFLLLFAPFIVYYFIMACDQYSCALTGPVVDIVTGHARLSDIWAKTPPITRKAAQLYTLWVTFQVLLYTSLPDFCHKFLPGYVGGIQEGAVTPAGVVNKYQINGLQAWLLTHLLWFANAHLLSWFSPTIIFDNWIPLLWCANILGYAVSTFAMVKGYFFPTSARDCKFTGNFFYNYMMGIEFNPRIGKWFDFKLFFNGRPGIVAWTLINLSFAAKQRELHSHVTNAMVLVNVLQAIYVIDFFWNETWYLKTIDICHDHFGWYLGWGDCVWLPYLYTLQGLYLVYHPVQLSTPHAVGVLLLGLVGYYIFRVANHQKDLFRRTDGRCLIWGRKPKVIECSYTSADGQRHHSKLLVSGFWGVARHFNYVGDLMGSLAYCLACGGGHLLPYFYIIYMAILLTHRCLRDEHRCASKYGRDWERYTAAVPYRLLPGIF
Chain of UniProt Q1MSJ5 (Q1MSJ5 whole entry, looked up): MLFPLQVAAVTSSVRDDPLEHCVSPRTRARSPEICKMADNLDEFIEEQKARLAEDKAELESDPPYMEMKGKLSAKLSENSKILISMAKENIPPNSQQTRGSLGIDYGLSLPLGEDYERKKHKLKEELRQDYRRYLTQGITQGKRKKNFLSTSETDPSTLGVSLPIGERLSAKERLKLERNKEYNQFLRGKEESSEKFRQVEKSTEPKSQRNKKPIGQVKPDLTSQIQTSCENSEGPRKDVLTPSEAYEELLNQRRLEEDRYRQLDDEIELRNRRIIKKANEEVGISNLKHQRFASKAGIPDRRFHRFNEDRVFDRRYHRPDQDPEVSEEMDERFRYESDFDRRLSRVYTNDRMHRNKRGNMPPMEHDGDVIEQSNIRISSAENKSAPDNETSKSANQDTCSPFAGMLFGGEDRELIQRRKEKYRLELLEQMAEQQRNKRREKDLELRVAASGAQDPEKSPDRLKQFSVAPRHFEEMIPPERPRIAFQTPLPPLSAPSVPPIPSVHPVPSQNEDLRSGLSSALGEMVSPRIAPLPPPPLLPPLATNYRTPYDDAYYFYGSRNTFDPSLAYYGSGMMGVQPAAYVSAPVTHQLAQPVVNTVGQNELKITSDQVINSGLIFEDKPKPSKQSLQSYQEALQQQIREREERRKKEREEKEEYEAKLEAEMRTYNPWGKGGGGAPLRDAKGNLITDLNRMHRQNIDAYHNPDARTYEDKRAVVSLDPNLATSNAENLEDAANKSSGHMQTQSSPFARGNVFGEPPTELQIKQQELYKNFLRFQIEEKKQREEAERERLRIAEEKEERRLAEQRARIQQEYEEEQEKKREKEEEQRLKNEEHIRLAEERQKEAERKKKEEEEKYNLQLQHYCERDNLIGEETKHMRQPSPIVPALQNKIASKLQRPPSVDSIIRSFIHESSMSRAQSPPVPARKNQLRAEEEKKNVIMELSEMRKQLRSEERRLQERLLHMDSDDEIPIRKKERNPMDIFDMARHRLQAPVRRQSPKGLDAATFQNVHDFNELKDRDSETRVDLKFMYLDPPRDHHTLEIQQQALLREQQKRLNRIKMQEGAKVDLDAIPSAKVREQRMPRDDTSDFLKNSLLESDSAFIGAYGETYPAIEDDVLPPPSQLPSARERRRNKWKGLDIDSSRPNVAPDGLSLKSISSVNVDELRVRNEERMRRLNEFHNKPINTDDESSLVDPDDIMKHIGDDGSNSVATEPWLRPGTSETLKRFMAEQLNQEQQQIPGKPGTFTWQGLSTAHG
Chain of UniProt Q8TB03 (Q8TB03 whole entry, looked up): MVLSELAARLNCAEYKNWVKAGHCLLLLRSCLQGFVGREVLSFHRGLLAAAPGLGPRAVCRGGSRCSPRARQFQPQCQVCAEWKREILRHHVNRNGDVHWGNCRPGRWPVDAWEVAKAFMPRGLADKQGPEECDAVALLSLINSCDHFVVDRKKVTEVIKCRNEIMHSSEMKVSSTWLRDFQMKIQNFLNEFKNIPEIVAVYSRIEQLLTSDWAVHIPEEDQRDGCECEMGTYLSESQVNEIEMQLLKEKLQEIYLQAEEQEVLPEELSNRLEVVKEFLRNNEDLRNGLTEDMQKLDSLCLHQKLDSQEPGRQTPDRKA

log2 fold change, inactive:
COTL1 (UniProt Q14019) 0.003, DHCR7 (UniProt Q9UBM7) 0.016, DIAPH3 (UniProt Q9NSV4) 0.019, DMAC2L (UniProt Q99766) 0.001, COQ8A (UniProt Q8NI60) -0.013, CLIP1 isoform 1 (UniProt P30622) 0.01, CORO7 isoform 3 (UniProt P57737) 0.003, CLASP2 isoform 3 (UniProt O75122) -0.004, COG5 isoform 2 (UniProt Q9UP83) 0.057, DOCK7 (UniProt Q96N67) -0.002, CLUH (UniProt O75153) 0.075, CRABP2 (UniProt P29373) -0.125, CUEDC2 (UniProt Q9H467) 0.055, CNOT6L (UniProt Q96LI5) 0.016, COG4 (UniProt Q9H9E3) -0.01, CLPTM1L (UniProt Q96KA5) -0.005, DPH5 isoform 5 (UniProt Q9H2P9) 0.289, CXXC1 isoform 2 (UniProt Q9P0U4) 0.029, COG6 (UniProt Q9Y2V7) 0.038, DENND4A isoform 2 (UniProt Q7Z401) -0.002, CMBL (UniProt Q96DG6) 0.054, DNM2 isoform 4 (UniProt P50570) -0.018, DMXL1 (UniProt Q9Y485) 0.006, DNM2 (UniProt P50570) -0.015, COG3 (UniProt Q96JB2) -0.023, DPM1 (UniProt O60762) 0.019, CSPP1 (UniProt Q1MSJ5) -0.014, CNIH4 (UniProt Q9P003) -0.327, CSTF2 (UniProt P33240) 0.038, CXorf38 (UniProt Q8TB03) 0.013, DHRS11 (UniProt Q6UWP2) 0.017, CHEK1 (UniProt O14757) -0.158, COG2 (UniProt Q14746) 0.008, CLIC2 (UniProt O15247) -0.032
